The record followed here is PubChem BioAssay (Tox21).

“And” between values parts separate entries of the source, which are not always exact repeats. Equal values may be shown once. Inconclusive results are not listed. The source made the active and inactive calls. Calls follow the shape of the dose curve; as a rule, active = well fitted curve in the direction sought with a large enough effect in the repeat runs; inconclusive = weak or mixed curves; inactive = no such curve, though single readings can be large; an effect the other way counts as inactive or inconclusive.

Assay [1] can be described thus: A CellTox Green Cytotoxicity Assay to monitor cytotoxicity in HepG2 cells - 32 hour (AID 1224883). Also: nearly all actives have a fitted effect of over 50% in size. An outline of the steps: (§1)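 Cells and non-lytic dye reagent are dispensed together (600 HepG2 cells/well) and incubated 5 h before DMSO compound transfer. Kinetic fluorescence is then recorded in the same wells during 40 h at 37 C.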
Assay [2] in a line: qHTS RealTime-Glo MT Cell Viability Assay in HEK293 cells - 24 hour (AID 1224886). Also: nearly all actives have a fitted effect of over 50% in size. An outline of the steps: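 Assay medium contained NanoLuc luciferase plus cell-permeant prosubstrate, added with HEK293 cells at 600 cells/well. After 5 h at 37 C/5% CO2 compounds were added; plates stayed at 37 C for 40 h with serial luminescence reads.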
A general note: qHTS replaces the single test concentration by a dilution series.

A short description of assay [3]: qHTS RealTime-Glo MT Cell Viability Assay in HEK293 cells - 8 hour (AID 1224887). Also: nearly all actives have a fitted effect of over 50% in size. An outline of the steps:
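Real-time viability in HEK293: signal arises when living cells convert a prosubstrate for NanoLuc in the medium, so luminescence tracks viable cell number. Compound (23 nL, DMSO) added 5 h post-seeding; kinetic reads at 0–40 h, 37 C.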

Assay [4] can be described thus: A CellTox Green Cytotoxicity Assay to monitor cytotoxicity in HEK293 cells - 16 hour (AID 1224888). Also: nearly all actives have a fitted effect of over 35% in size. An outline of the steps: (§2)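 Cells (HEK293, 600/well) and dye reagent are dispensed together. After 5 h at 37 C, 23 nL compound is pinned in. Plates stay at 37 C for 40 h with fluorescence read at 0h, 8h, 16h, 24h, 32h and 40h.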
The nature of assay [5]: qHTS RealTime-Glo MT Cell Viability Assay in HepG2 cells - 0 hour (AID 1224889). Also: nearly all actives have a fitted effect of over 50% in size. An outline of the steps: (§3)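 qHTS, HepG2, 600 cells/well, RealTime-Glo (NanoLuc + prosubstrate) added with cells; 5 h preincubation; DMSO compound addition; 37 C; luminescence at 0/8/16/24/32/40 h.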
Assay [6] can be described thus: A CellTox Green Cytotoxicity Assay to monitor cytotoxicity in HepG2 cells - 8 hour (AID 1224890). Also: nearly all actives have a fitted effect of over 45% in size. An outline of the steps:
as §1

Assay [7] in a line: qHTS assay to identify small molecule antagonists of the estrogen receptor alpha (ER-alpha) signaling pathway using the BG1 cell line in the presence of 0.1 nM 17-beta-estradiol - cell viability counter screen (AID 1259241). Also: nearly all actives have a fitted effect of over 40% in size. An outline of the steps:
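VM7Luc4E2, 4,000 cells/well, phenol red-free medium + 10% charcoal-stripped FBS; 24 hr plating; cpd + 0.1 nM E2 final, 22 hr 37C/5% CO2; CellTiter-Fluor 30 min, fluorescence.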

Assay [8] in a line: qHTS assay to identify small molecule antagonists of the androgen receptor (AR) signaling pathway using the MDA cell line in the presence of 0.5 nM R1881 - cell viability counter screen (AID 1259242). Also: nearly all actives have a fitted effect of over 45% in size. An outline of the steps:
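Steps: plate MDA-kb2 cells, rest 5 hr at 37C without CO2; pin in compounds in DMSO; add R1881 to 0.5 nM final; incubate 16 hr; add CellTiter-Fluor, 30 min; read fluorescence.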

The nature of assay [9]: qHTS RealTime-Glo MT Cell Viability Assay in HepG2 cells - 16 hour (AID 1224885). Also: nearly all actives have a fitted effect of over 50% in size. An outline of the steps:
as §3

A short description of assay [10]: A CellTox Green Cytotoxicity Assay to monitor cytotoxicity in HEK293 cells - 8 hour (AID 1224884). Also: nearly all actives have a fitted effect of over 35% in size. An outline of the steps: as §2
% is scaled to controls: 0 for no effect and ±100 for the full control effect; potency is read from the fitted curve at half-maximal effect.

In the case of `c1ccc(CSCc2ccccc2)cc1`, the Potency entry in assay [1], in [2], in assay [3], in assay [4], in assay [5] and in [6] was “inactive” each time. The Potency entry in [7] and in assay [8] was “inactive” each time.

For `CCCCCCCCCCCCc1ccc(O)cc1`, the Potency was 15.5 µM (active) in [1]; 43.6 µM (active) in assay [2]; 43.6 µM (active) in assay [3]; 49 µM (active) in assay [4]; 17.4 µM (active) in assay [6]. Besides, the Potency result in assay [5] is “inactive”.

Regarding `CC(=O)N1CCN(c2ccc(OC[C@H]3CO[C@](Cn4ccnc4)(c4ccc(Cl)cc4Cl)O3)cc2)CC1`, the Potency in assay [1] was 49 µM (active); in [9] it was 49 µM (active); in assay [3], 24.5 µM (active); in assay [4], 49 µM (active); in assay [5], 24.5 µM (active). For the same compound, the Potency entry in assay [6] is “inactive”.

With `Cc1cccc(CN2CCN(C(c3ccccc3)c3ccc(Cl)cc3)CC2)c1` (centres undefined), the Potency entry in assay [1], in assay [9], in [3], in [4], in assay [5] and in assay [6] was “inactive” each time. For the same compound, the Potency result in [7] and in [8] was “inactive” in each case.

For `CC/C(=C(\c1ccc(O)cc1)c1ccc(OCCN(C)C)cc1)c1ccccc1`, the Potency in assay [1] is 49.1 µM (active); in [9] it was 61.8 µM (active); in assay [3], 27.6 µM (active); in [4] it was 55.1 µM (active). The Potency result in assay [5] is “inactive”.

For the compound `CCCCCOc1ccccc1/C(=C\SC)n1ccnc1`, the Potency result in [1], in assay [4], in assay [5], in [6] and in assay [7] was “inactive” in each case.

Take `NC(=O)C1(N2CCCCC2)CCN(CCCN2c3ccccc3CCc3ccc(Cl)cc32)CC1`: the Potency in assay [1] was 23.9 µM (active); in assay [9], 23.9 µM (active); in assay [3] it was 23.9 µM (active); in assay [8] it was 26.6 µM (active). Besides, the Potency result in [5] and in assay [7] was “inactive” throughout.

Take `CC(C)(C)CC(C)(C)c1ccc(OCCOCC[N+](C)(C)Cc2ccccc2)cc1`: the Potency in assay [1] was 27.5 µM (active) and 15.1 µM (active); in assay [9], 54.9 µM (active) and 21.3 µM (active); in assay [4], 48.9 µM (active) and 26.8 µM (active); in assay [6], 26.8 µM (active). For the same compound, the Potency entry in assay [5] and in assay [7] was “inactive” throughout.

Turning to `O=C(c1ccc(F)cc1)C1CCN(CCn2c(=O)[nH]c3ccccc3c2=O)CC1`, the Potency entry in assay [1], in assay [4], in [5], in assay [7] and in assay [8] was “inactive” each time. Further, the Potency in assay [2] and in assay [3] was 9.52 µM (active) each time.

As to `CCOc1nc2cccc(C(=O)OC(C)OC(=O)OC3CCCCC3)c2n1Cc1ccc(-c2ccccc2-c2nn[nH]n2)cc1` (centres undefined), the Potency in assay [1] was 43.6 µM (active); in assay [3], 8.7 µM (active); in assay [4] it was 34.6 µM (active). The Potency entry in assay [7] is “inactive”.

For the compound `CCC(C)(C)C1CCCCC1OC(C)=O` (centres undefined), the Potency entry in assay [1], in assay [9], in assay [3], in [4], in assay [5] and in assay [6] was “inactive” in each case. For the same compound, the Potency entry in assay [7] and in assay [8] was “inactive” throughout.

For `O=c1[nH]cnc2nc[nH]c12`, the Potency result in assay [1], in [2], in assay [3], in assay [4], in assay [5] and in assay [6] was “inactive” in each case. Also, the Potency result in assay [7] is “inactive”.

Turning to `Cc1nc(-c2ccc3c(c2)CCN(CCC2CCC(NC(=O)/C=C/c4ccc(F)cc4)CC2)CC3)no1` (centres undefined), the Potency result in assay [1], in assay [9], in assay [4], in assay [5], in [7] and in assay [8] was “inactive” throughout.

Regarding `CCN(CC)CCCC(C)Nc1c2ccc(Cl)cc2nc2ccc(OC)cc12` (centres undefined), the Potency in assay [1] is 6.74 µM (active); in assay [2] it was 4.25 µM (active); in assay [3], 5.35 µM (active); in assay [4], 23.9 µM (active). The Potency result in assay [5] and in assay [7] was “inactive” each time.

Take `CC(C)CCCCCCCCCCCCCCC(=O)O`: the Potency entry in [1], in [9], in [3], in assay [4], in assay [5] and in [6] was “inactive” each time. Moreover, the Potency entry in [7] and in [8] was “inactive” in each case.

`CC1(C)CCC(C)(C)c2cc(C(=O)Nc3ccc(C(=O)O)cc3)ccc21`: the Potency result in [3], in assay [4], in [6], in assay [7] and in assay [8] was “inactive” each time.

As for `Clc1ccc2cc3ccccc3cc2c1`, the Potency entry in [10], in assay [9], in [4], in assay [5], in assay [6] and in assay [7] was “inactive” each time. The Potency result in assay [8] is “inactive”.

Regarding `O=C1Cc2cc(CCN3CCN(c4nsc5ccccc45)CC3)c(Cl)cc2N1`, the Potency in assay [2] is 23.9 µM (active). The Potency entry in assay [5], in assay [6] and in [7] was “inactive” each time.

In the case of `CCc1cc(Cc2cc(CC)cc(C(C)(C)C)c2O)c(O)c(C(C)(C)C)c1`, the Potency result in assay [10] and in assay [5] was “inactive” throughout. Moreover, the Potency in assay [9] is 49 µM (active); in [2], 15.5 µM (active); in assay [3], 13.8 µM (active).

As for `Nc1ccc(N)c2ccccc12`, the Potency in assay [1] was 54.9 µM (active); in assay [7], 19.3 µM (active); in assay [8] it was 61.1 µM (active). The Potency result in [4] and in assay [5] was “inactive” throughout.

Take `Oc1ccc(N=Nc2ccccc2)cc1`: the Potency result in assay [9], in assay [5], in [6] and in [7] was “inactive” each time. Besides, in assay [2], the Potency is 17.6 µM (active).

As for `CC(C)(C)C1CCC(CC2=C(O)c3ccccc3C(=O)C2=O)CC1` (centres undefined), the Potency entry in [9], in assay [4], in [5] and in assay [6] was “inactive” throughout. Also, the Potency in assay [7] is 29.8 µM (active); in assay [8] it was 10.6 µM (active).

For `NC(=NCCCCCCN=C(N)/N=C(\N)Nc1ccc(Cl)cc1)/N=C(\N)Nc1ccc(Cl)cc1`, the Potency was 35.3 µM (active) and 54.6 µM (active) in assay [10]; 43.4 µM (active) and 31.5 µM (active) and 24.4 µM (active) in assay [9]; 10.9 µM (active) [middle of 5 runs] in [2]; 54.6 µM (active) in assay [6]. For the same compound, the Potency result in [5] and in assay [7] was “inactive” in each case.

Take `Cc1cc(CCN2CCN(c3nsc4ccccc34)CC2)cc2c1NC(=O)CC2(C)C`: the Potency was 21.9 µM (active) in assay [3], 49 µM (active) in [4], 34.4 µM (active) in [7] and 27.3 µM (active) in assay [8]. Further, the Potency entry in [5] and in assay [6] was “inactive” throughout.

Consider `NC(=O)N1C(=O)C(C(=O)c2cc(Cl)cs2)c2cc(F)c(Cl)cc21` (centres undefined), for which the Potency entry in assay [10], in assay [9], in assay [2], in assay [3], in [4] and in [6] was “inactive” each time.

Turning to `C[C@H](CCC(=O)O)[C@H]1CC[C@H]2[C@@H]3CC[C@@H]4C[C@H](O)CC[C@]4(C)[C@H]3CC[C@]12C`, the Potency entry in assay [10], in [9], in [2], in assay [3], in assay [4] and in assay [5] was “inactive” each time. Moreover, the Potency result in [6] and in assay [7] was “inactive” in each case.
